# Reference: ChEMBL document CHEMBL4513216, “Probing the Open Global Health Chemical Diversity Library for Multistage-Active Starting Points for Next-Generation Antimalarials” (ACS Infect Dis, 2020)
# About 2,100 (3.2%) of roughly 65,000 compounds showed an effect of 50% or more. The median lay at about -52%. The sample as a whole holds a higher share of strong results than the screen did.
# Tested on: Plasmodium falciparum
# Experiment: Screen against P. falciparum Asexual Blood Stage (ABS), at 5uM
# Format: functional, Dd2
# Conditions: tested at 5 uM
row,Structure (SMILES),INHIBITION [%]
1,CC[C@@H]1N(Cc2cccnc2)CCC[C@]12CCC(=O)N2C,-25.2
2,Cc1nnc(N2CC[C@@]3(O)CCNC[C@H]3C2)c2ccccc12,-14.9
3,CCC(C(=O)N1CCCSCC1)N1CCCC1=O (stereo unspecified),-76.1
4,CN(Cc1ccon1)c1nc(-c2ccccn2)nc2c1CCNCC2,76.3
5,CC[C@@H]1N(Cc2ccncc2)CCC[C@]12CCC(=O)N2CCOC,-38
6,CCc1nnc(CN(C)C(=O)CN2CC(c3ccccc3)CC2=O)o1 (stereo unspecified),-112
7,COc1cc(CNC(C)Cn2cccn2)cc2c1OCO2 (stereo unspecified),-32.2
8,CN1[C@@H](C(=O)NCC2CC2)C[C@@H]2CN(c3ncccn3)C[C@@H]21,13.9
9,Cc1cccc(CN2CC[C@@H]3[C@@H]2CCN3C(=O)c2ccoc2C)n1,-77.9
10,Cc1ccc2[nH]c(C3CCN(C)CC3)nc2c1,-40.2
11,Cc1nc(C2(NCC(=O)NC(=O)Nc3ccccc3)CCCCC2)no1,-126
12,O[C@@]1(c2ccccn2)CC[C@H]2CN(Cc3cccc(Cl)c3Cl)C[C@H]21,39.6
13,CS(=O)(=O)N1CCC2(CCCN(Cc3ccccn3)C2)CC1,-200
14,Cc1ccccc1CC(=O)N1CCN(C2CCOC2=O)CC1 (stereo unspecified),-126
15,CCC(CN1CCCC1)NC(=O)C1(c2cccc(F)c2)CC1 (stereo unspecified),84.7
16,O=C1NCC2(CCCN(Cc3cccnc3)C2)Oc2ccccc21 (stereo unspecified),-134
17,CC/C=C(/C)C(=O)NS(=O)(=O)c1ccc(C#N)c(C(F)(F)F)c1,-159
18,CCC(NCc1cccc(Cl)c1)c1ccccc1OCC(=O)NC (stereo unspecified),82.8
19,CC(NCC1CCN(CCO)CC1)c1ccc(C(F)(F)F)cc1 (stereo unspecified),89.1
20,CCC[C@H]1CN(S(=O)(=O)c2c(C)noc2C)C[C@@H]1N,82.5
21,Fc1cccnc1N1CCC2(CNCCC2(F)F)C1 (stereo unspecified),47.8
22,Cc1c(C2SCC(=O)Nc3c2cnn3C(C)(C)C)cnn1C (stereo unspecified),-41.3

row,Structure (SMILES),INHIBITION [%]
1,c1cncc(CN2CCO[C@@H]3CN(Cc4ccoc4)CC[C@@H]3C2)c1,30.1
2,O=C1Nc2ccccc2C12CCCN(Cc1ccncc1)C2 (stereo unspecified),-78.5
3,CN(C)C(=O)N1CCCC2(CCN(Cc3ccncc3)C2)C1 (stereo unspecified),-29.6
4,Cc1noc(C)c1CN1CCN(C)c2ncccc2C1,-31.9
5,Cc1ccc(CN2C[C@@H]3[C@@H](C2)OCC(=O)N3Cc2ccncc2)s1,3.28
6,COc1cc(CNC(C)Cn2cccn2)cc2c1OCCO2 (stereo unspecified),-31
7,O=C1NC[C@H]2CN(C3CCOCC3)CCN12,-118
8,N#Cc1ccc(NC2CCN(c3ncccn3)CC2)cc1Cl,-47.7
9,O=C1CSC(c2ccc3c(c2)OCO3)c2cnn(C3CCCCC3)c2N1 (stereo unspecified),-33
10,O=C(Cc1ccc(O)c(F)c1)N1CCN(CC2CC2)[C@@H]2CS(=O)(=O)C[C@@H]21,-78.4
11,Cc1c[nH]c(CN2CCC3(CCCN(Cc4ccc(F)c(F)c4)C3)C2)n1 (stereo unspecified),80.3
12,CC(=O)C1(c2ccccc2)CCN(C(=O)c2ccc3nnnn3c2)CC1,-106
13,CNc1ncccc1C(=O)N1CCC2(CCN(C)C2)CC1,-89.3
14,Cc1cc(CN2C[C@@H]3COC[C@]3(COCc3csc(C)n3)C2)no1,-58.8
15,O=C(c1ccc(-n2ccnc2)nc1)N1CCN2CCCCC2C1 (stereo unspecified),-56.6
16,Cc1ccc(N2C[C@@H]3OCCN(CC4CC4)[C@@H]3C2)nn1,-167
17,Cc1nc(CC(=O)N(CCN2CCOCC2)Cc2ccco2)c(C)s1,-135
18,COc1ccccc1C1SCC(=O)Nc2n[nH]cc21 (stereo unspecified),-117
19,Cc1ccc2c(c1)C(NC1CC1)CC21CCNCC1 (stereo unspecified),83.2
20,CCN1CCN(C)C(=O)C12CCN(C(=O)Cc1ccccn1)CC2,-113
21,COc1ccc2c(c1)c(C(=O)Nc1cc(C)n(C)n1)cn2C(C)C,9.46
22,Cc1ccc2c(n1)N(CC(C)C)CCN(S(C)(=O)=O)C2,-82.4

row,Structure (SMILES),INHIBITION [%]
1,Cc1cccc(CN2C[C@@H]3CN(Cc4ccoc4)CCO[C@@H]3C2)n1,-60.3
2,Clc1cccc(C(NCc2ncc[nH]2)c2ccccn2)c1 (stereo unspecified),86.9
3,CCO[C@@H]1CC[C@H]2[C@H]1OCCN2Cc1ccoc1,-43.3
4,OCCN1CCC(c2cncc(-c3cccc(Cl)c3)n2)CC1,71.1
5,O=C(c1ccco1)N1CC2(CCNCC2)c2cc(Cl)ccc21,76.1
6,CCNc1ccnc(N2Cc3cnc(CC(C)C)nc3C2)n1,74.6
7,COc1cc(C2SCC(=O)Nc3ccsc32)cc(OC)c1O (stereo unspecified),-46.5
8,Cc1cccc(CN2CCC3(CCN(c4ncccn4)CC3)C2=O)c1,76
9,O=C1Nc2ccccc2CC12CCCN2Cc1cccnc1 (stereo unspecified),-69.2
10,COCc1cn(C[C@H]2C[C@@H]3CCN2C[C@@H]3C(=O)N2CCOCC2)nn1,-65.4
11,CSCC(=O)NS(=O)(=O)c1ccc(C#N)c(C(F)(F)F)c1,-52.2
12,CC(C)N1CCO[C@H]2CN(C(=O)Cc3ccsc3)C[C@H]21,-23.1
13,CC(O)CN1CCC(CNCc2cccc(Cl)c2)CC1 (stereo unspecified),87.9
14,CC(Cc1cccc(Cl)c1)NC(=O)Nc1cnn(CC(N)=O)c1 (stereo unspecified),-5.01
15,CN1CC[C@H]2[C@H](C[C@@H](CN3CCCC3)N2c2nccs2)C1,73.7
16,CCc1noc(C)c1C(=O)NCC(c1ccc(C)cc1)N(C)C (stereo unspecified),71.4
17,O=C(c1ccc2c(c1)COC2)N1CCC(Nc2ccccc2)CC1,-162
18,O=C(C1CCCC1)N1C[C@H]2CNC[C@H]2C1,-5.05
19,COc1ccnc(N2C[C@H]3CC[C@@H](C2)N(CC2CC2)C3)n1,4.16
20,O=C(Cc1ccc(F)cc1)N1CCN(CC(O)C2CC2)CC1 (stereo unspecified),1.79
21,Cc1cc(-n2cccn2)ccc1CN1CCOCC(CN(C)C)C1 (stereo unspecified),73
22,O=C(N[C@H]1CN[C@H]2CCCO[C@H]21)c1ccno1,-87.2

row,Structure (SMILES),INHIBITION [%]
1,O=C(Nc1ccccc1)C1=NOC2(CCNCC2)C1,-53.9
2,CCc1[nH]c2c(CNc3nccc(N)n3)cc(F)cc2c1C,85.6
3,CCCN1CCN(C(=O)c2cnccc2C)[C@H]2CS(=O)(=O)C[C@H]21,-12.9
4,O=C1[C@H]2CN(Cc3ccc(F)cc3)C[C@H]2CN1c1cncnc1,2.38
5,O=S(=O)(c1cccnc1)N1C[C@@H]2COC[C@]2(CN2CCOCC2)C1,-111
6,Cc1nn(C)c(N(C)C)c1CNC(C)Cc1c(F)cccc1F (stereo unspecified),-5.23
7,O=C(Cc1ccccc1Cl)N1CCN(CC(O)COCCO)CC1 (stereo unspecified),58
8,Cc1nc(CN2CCC23CCN(C(=O)c2ccncc2)CC3)cs1,2.76
9,Cc1cc(CN2CCc3nc(-c4ccncc4)nc(O)c3CC2)c(C)s1,91
10,CC(Cn1cncn1)NCc1n[nH]c2c1CCCCC2 (stereo unspecified),-49.3
11,Cc1cc(C(=O)NCC(=O)N2CCOCC2)nn1C(C)(C)C,-113
12,Cc1cnccc1NCCNC1CCN(CC(C)C)CC1,80
13,NC1CCCCN(Cc2cc(-c3ccccc3OC(F)(F)F)no2)C1 (stereo unspecified),71.1
14,CC(NCC1CCN(CCO)CC1)c1ccc(Cl)cc1 (stereo unspecified),93.9
15,CC1=NOC2(CCN(Cc3c[nH]c4ccccc34)CC2)C1,-17.9
16,CCOc1cccc(CN2CCCC(Nc3ccc(F)cc3)C2)c1O (stereo unspecified),86.3
17,CN(C)[C@@H]1CN(C(=O)Cc2ccccc2)[C@@H]2CCCO[C@H]12,-9.86
18,O=C(Cc1ccsc1)N1C[C@@H]2OCCN(CC3CC3)[C@@H]2C1,-48
19,NC1CCc2nc(-c3ccncc3)nc(Nc3cccc(F)c3)c2C1 (stereo unspecified),84.2
20,CN1CCC2(CC1)CN(Cc1ccc(C3CCCCO3)o1)CCCN2C (stereo unspecified),81.1
21,c1ccc(CO[C@@H]2CN(Cc3ccoc3)[C@@H]3COC[C@@H]32)nc1,-37.1
22,CN1CCC(O)(CNCc2ccc(F)c(C(F)(F)F)c2)CC1,83.3

row,Structure (SMILES),INHIBITION [%]
1,COc1ccc(C2SCC(=O)Nc3ccsc32)cc1OC (stereo unspecified),-6.6
2,CO[C@@H]1CCN(Cc2cccs2)[C@@H]2CN(Cc3ccncc3)C[C@@H]21,53.8
3,COCCN1CCO[C@H]2[C@H](OCc3cccc(C)n3)CC[C@@H]21,-74.3
4,O=C(NC1CC1)C1CCN(c2cccc(C(F)(F)F)n2)CC1,79.4
5,CC1CN(Cc2ccccc2)CCCN1CCNS(C)(=O)=O (stereo unspecified),71.7
6,CC(C)CN1C(=O)C2(CCCC2)NC1c1cn(C)c(=O)n(C)c1=O (stereo unspecified),-15.3
7,FC(F)(F)c1cc(C2CCNCC2)nc(-c2ccsc2)n1,89.2
8,CCc1ccccc1Nc1noc2c1CN(C(=O)CCOC)CC2,85.1
9,Cc1n[nH]c2c1C(c1cc(F)cc(F)c1)SCC(=O)N2 (stereo unspecified),-23.5
10,CC(C)c1nccc([C@H]2C[C@@H]3CCN(Cc4ccco4)C[C@H]3O2)n1,-19.7
11,Cc1ccc(N2CC[C@@H]3CN(Cc4cc[nH]n4)C[C@@H]3C2)nn1,-19.6
12,O=C1N(Cc2ccc(F)c(F)c2)CCCC1(O)CNCC1CCCCC1 (stereo unspecified),74.1
13,CN(C)CCN1CCN(Cc2cccs2)Cc2cccnc21,77.1
14,Cc1cccc(CN2C(=O)CCC23CCNCC3)n1,-102
15,CN(C)CCN1CCCC12CCN(C(=O)c1ccncc1)CC2,-98.9
16,NC(=O)c1ccc(N2CCCCC2)c(NC(=O)c2ccc(Br)cc2)c1,71.3
17,Cc1ccc2nc(C)c(C)c(C(=O)N[C@H]3COC[C@@H]3N3CCCC3)c2c1,-47.2
18,COCCN1CCO[C@@H]2CN(S(=O)(=O)c3cccnc3)C[C@@H]2C1,-76.3
